Most compounds without a hit are left out; they make up all but 4.1% or so of the library.
HEK293 cAMP cs: raises cAMP in parental HEK293 cells, TSHR agonist counter-screen; Potency, µM (highest dose often 57.1 µM), for the others: top-dose activation, hits mostly activators; parental HEK293 CNG cAMP sensor, membrane potential fluorescence; actives 2.5% (n = 73,000); note: % of control where 0% means no effect; nearly all actives have a fitted effect of over 55% in size
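Counterscreen for endogenous-receptor signalling: CNG-channel HEK 293 cells report cAMP rise by membrane depolarization. After 60 min dye equilibration with 100 uM RO 20-1724, compounds incubated 30 min before bottom-read fluorescence at 590 nm.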
USP2a inhib: USP2a (human) protease inhibition; O75604; USP2a enzymatic assay, qHTS inhibition; Potency, µM (top dose mostly 38.3 µM), without a hit: top-dose activity change, negative = inhibition, actives largely listed as inhibitors; actives 0.1% (n = 60,000); AID 927; note: nearly all actives have a fitted effect of over 60% in size
Target sequence (O75604 whole entry, looked up): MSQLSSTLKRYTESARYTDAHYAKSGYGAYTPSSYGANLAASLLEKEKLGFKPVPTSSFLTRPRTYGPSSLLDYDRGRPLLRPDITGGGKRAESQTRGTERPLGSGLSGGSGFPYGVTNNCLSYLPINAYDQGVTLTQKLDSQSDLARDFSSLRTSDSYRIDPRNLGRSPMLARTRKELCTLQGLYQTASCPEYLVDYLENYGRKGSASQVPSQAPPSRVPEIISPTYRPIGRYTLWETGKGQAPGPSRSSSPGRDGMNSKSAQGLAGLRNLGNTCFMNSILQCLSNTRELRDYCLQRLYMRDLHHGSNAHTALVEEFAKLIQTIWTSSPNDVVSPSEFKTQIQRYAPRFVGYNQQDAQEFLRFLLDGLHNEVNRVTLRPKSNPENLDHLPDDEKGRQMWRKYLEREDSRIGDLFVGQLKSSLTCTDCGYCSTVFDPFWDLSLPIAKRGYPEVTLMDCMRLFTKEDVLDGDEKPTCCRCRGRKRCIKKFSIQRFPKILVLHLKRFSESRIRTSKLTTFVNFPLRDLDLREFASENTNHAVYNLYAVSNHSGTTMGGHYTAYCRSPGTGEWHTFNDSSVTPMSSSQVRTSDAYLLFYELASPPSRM
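USP2 core (20nM final) preincubated 30 min RT with compound, then Ub-PLA2 20nM and NBD C6-HPC 20uM final added; buffer 20mM Tris-HCl pH 8.0, 2mM CaCl2. Fluorescence Ex 460/Em 535 read at 0 and 2.5 h; normalized to NEM.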
PK Bst: alters activity of Bacillus stearothermophilus pyruvate kinase | Potency, µM | purified pyruvate kinase, luminescence ATP production; ribose 5-phosphate activator present at AC10 | actives 1.2% (n = 51,000); in the data active = potency below about 11 µM; inconclusive = mostly about 12 µM to 25 µM;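 the screen sought inhibitors and activators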;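 note: scaled between full activation by ribose 5 phosphate and full inhibition by luteolin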
TSHR agonist: agonists of human thyroid stimulating hormone receptor; P16473; HEK293-CNG-TSHR cells (CNG channel as cAMP sensor), membrane potential dye, cAMP; Potency, µM (doses to about 57.1 µM), for inactives: at the top dose activation, hits mostly activators; actives 0.48% (n = 73,000); AID 926; active = well fitted activation curve with a large enough effect in the main read-out, with a control signal flat, not every such curve was filed as active; inconclusive = small, poorly fitted or top-dose-only effect, or a change in a side signal; inactive = no such curve, though single readings can be large or run the other way; % of control where 0% means no effect;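 note: the control signal comes from parental cells without the receptor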
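HEK 293 cells stably expressing TSHR and a modified CNG channel, with CNG-only parental cells as counterscreen, were preloaded 60 min at room temperature with membrane potential dye containing 100 uM RO 20-1724. Compound exposure was 30 min, and depolarization was read as fluorescence at 590 nm.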
GBA activity: alters purified human glucocerebrosidase activity | actives 1.1% (n = 48,000) | purified enzyme, resorufin glucoside fluorescence (screen aimed at inhibitors), 20 min | Potency, µM | AID 360 | P04062; in the data active = potency below about 15 µM; inconclusive = mostly about 16 µM to 33 µM;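 note: the screen sought inhibitors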
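Wild-type enzyme at 0.2 nM final in 50mM citric acid/KH2PO4, 10mM sodium taurocholate, 0.01% tween-20, pH 5.9, with resorufin beta-D-glucopyranoside at 30 uM final. Compounds titrated, 20 min at RT, red fluorescence read; AC50 from titration.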
Ub-GFP proteasome: ubiquitin-GFP accumulation via proteasome inhibition | Ubiquitin-GFP reporter cells, proteasome inhibition, GFP fluorescence; response scale: untreated = 0%, 10 µM MG-132 = 100% | Potency, µM (titrated, usually from 45.9 µM), inactives show at the top dose activation (GFP accumulation), hits mostly activators | 67,000 tested, under 10 active; active = well fitted activation curve with a large enough effect, not every such curve was filed as active; inconclusive = small, poorly fitted or top-dose-only effect, or another doubt; inactive = no such curve, though single readings can be large or run the other way
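GFP accumulation read-out: laser plate cytometry counting ubiquitin(G76V)-GFP-expressing U2OS cells after 4 hr compound exposure at 37 °C. Titrations spanned 46 uM to 2.9 nM; 0% = basal, 100% = 10 uM MG-132; concentration-response curves fitted.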
Active calls of the source: *; i = inactive; ? = inconclusive; nt = no result given; [ ] = remark or other dose. Unless noted, calls come from the whole dose curve; as a rule, active = well fitted curve in the direction sought with a large enough effect; inconclusive = small, poorly fitted or top-dose-only effect, or another doubt; inactive = no such curve, though single readings can be large; an effect the other way counts as inactive or inconclusive. Potency is the fitted concentration of half-maximal effect.

SMILES	HEK293 cAMP cs	USP2a inhib	PK Bst	TSHR agonist	GBA activity	Ub-GFP proteasome
CCOC(=O)OCC1OC(C#Cc2ccccc2)C=CC1OC(=O)OCC (centres undefined)	-2%[11.4 µM]	nt	nt	0%[11.4 µM]	nt	nt
O=C(c1ccc(Cl)s1)N1CCc2ccccc21	27%	4%	nt	16µM*	>77	7%
Cc1nn(C)c(C)c1S(=O)(=O)N1CCCC(C(=O)NC2CCCCCC2)C1 (centres undefined)	?	nt	nt	?	nt	-6%
Fc1ccc(Nc2ncncc2-c2ccccc2C(F)(F)F)cc1	18%	34%	nt	23%	nt	-8%
CCS(=O)(=O)Nc1ccc(-c2nnc(SCC(=O)c3cccc(OC)c3)o2)cc1	?	4%	>57	?	11*	-2%
O=c1[nH]c(SCc2c(Cl)c(Cl)c(Cl)c(Cl)c2Cl)nc(=S)[nH]1	11%[11.4 µM]	nt	nt	1%[11.4 µM]	nt	6%[9.17 µM]
O=C(Cc1ccc2cccnc2c1)c1ccc(O)cc1O	-7%	0%	6*	-3%	>77	5%
Clc1ccc(-c2nnc(-c3ccco3)o2)cc1	20%	16%	4*	3%[11.4 µM]	nt	3%
NCCNc1cccc2ccccc12	-49%	nt	nt	?	nt	nt
CCSc1nc2cc(C(=O)OC)ccc2c(=O)n1CC	?	-4%	>57	?	nt	-8%
CCC(C)(C)n1nnnc1C(c1ccc(O)c(OC)c1)N1CCN(c2nc3ccccc3s2)CC1 (centres undefined)	?	23%	>57	?	?	1%
COc1ccc(-c2nc3cnc(N4CCNCC4)nc3n(CCC#N)c2=O)cc1	?	36%	nt	?	nt	2%
CCOC(=O)C1CCCN(c2ncnc3c2oc2ccccc23)C1 (centres undefined)	?	7%	nt	?	?	1%
Cc1occc1-c1nnc(SCC(=O)Nc2nccs2)n1CCc1ccccc1	?	15%	>57	?	>77	3%
C1CCCNCC1	17%	nt	nt	-3%	nt	nt
CCOC(=O)c1cnc2c(C)cccc2c1NCc1ccco1	25µM*	-1%	nt	?	nt	8%
CCC[C@@H]1C[C@@]1(CCC)C(NC(=O)c1ccccc1)c1cccc(Cl)c1 (some centres undefined)	22%	nt	nt	19%	nt	nt
COc1ccc(-c2cc(C(F)F)n3ncc(C(=O)N4CCN5CCCC5C4)c3n2)cc1 (centres undefined)	16µM*	110%	>57	?	nt	-1%
O=C(O)/C=C\C(=O)Nc1cccc2c1-c1ccccc1C2=O	-6%[11.4 µM]	nt	nt	18%[11.4 µM]	nt	-8%[9.17 µM]
Cc1ccccc1NC(=O)CSc1nc(Nc2ccccc2)nc(N2CCOCC2)n1	?	20%	>57	?	>77	-3%
Cc1ccco1	-7%	nt	nt	-2%	nt	nt
O=[N+]([O-])c1ccc2c(N=Nc3ccc4ccccc4c3O)c(O)cc(S(=O)(=O)O)c2c1	?	nt	nt	?	nt	-3%[9.17 µM]
c1cc2c(cc1-c1cnc3n1CCC3)OCCO2	20µM*	-5%	nt	?	>77	0%
CC1Cn2c(nnc2-c2ccc(F)cc2)S1 (centres undefined)	4µM*	nt	nt	?	nt	-2%
CCN1CCCC1Cn1c(-c2ccccc2)nc2c(NC3CCCCC3)nc(C)nc21 (centres undefined)	20µM*	nt	nt	?	nt	5%
SMILES	HEK293 cAMP cs	USP2a inhib	PK Bst	TSHR agonist	GBA activity	Ub-GFP proteasome
O=C(Nc1cccnc1)c1ccccc1Oc1ccccc1	12%	-3%	>57	23%	>77	11%
COc1ccc(C(=O)NCCCn2ccnc2)cc1	1.3µM*	nt	>57	?	>77	0%
Cc1nc2ncnn2c(C)c1Cc1ccc(Cl)cc1F	27%	nt	nt	25µM*	nt	-12%
COc1ccc(CNc2ccnc(-c3ccccc3Cl)n2)c(OC)c1	10µM*	6%	nt	?	nt	-7%
COc1c(F)c(F)c(C(=O)Nc2ccc(NC(=O)c3ccco3)cc2)c(F)c1F	-8%	10%	>57	-8%	1.5*	-7%
Cc1cccc([C@@H]2CN(C)CCc3c2cc(O)c(O)c3Cl)c1	25µM*	0%	nt	?	nt	0%
CCOC(=O)CSc1nnc(-c2ccccc2NC(=O)c2ccccc2)o1	?	4%	>57	?	8.3*	0%
Nc1nnc(CCCCc2cccs2)o1	0.5µM*	nt	nt	?	nt	nt
Nc1nnnn1/N=C/c1ccccc1OCc1ccc(Cl)cc1Cl	32µM*	1%	>57	?	>77	1%
COc1ccccc1N=c1oc2cc(O)ccc2cc1C(N)=O	5%	9%	nt	nt	nt	-6%
Fc1ccc(C(OCCCc2cnc[nH]2)c2ccc(F)cc2)cc1	7%	-3%	nt	12%	nt	2%
COc1ccc(NC(=O)CN(c2ccc(C)cc2)S(=O)(=O)c2c(C)nn(C)c2C)cc1OC	1%	-11%	>57	16%	>77	11%
CC(=O)Nc1cccc(NC(=O)c2c(-c3c(Cl)cccc3Cl)noc2C)c1	-12%[11.4 µM]	8%[7.66 µM]	nt	2µM*	nt	6%[9.17 µM]
O=C1c2ccccc2C(=O)N1Cc1ccc2c(c1)OCO2	?	1%	>57	?	>77	4%
CC(=O)N1CCC2(CCCN(C(=O)Nc3cccc(F)c3)C2)CC1	10%	-3%	nt	6%	nt	-7%
CN1CCN(c2ccnc(-c3ccoc3)n2)CC1	11%	-11%	nt	3%	nt	-8%
Cc1nnc2n(Cc3ccccc3)c(=O)c3c4c(sc3n12)CCCC4	17%	4%	>57	7%	>77	-1%
CCOC(=O)CSc1nc2ccccc2c(=O)n1CC1COc2ccccc2O1 (centres undefined)	?	-12%	>57	?	>77	0%
CC(=O)N1[C@H](C)C=C[C@]1(Cc1ccccc1)C(=O)NCCc1c[nH]c2ccccc12	28%	nt	nt	0%	nt	nt
O=C(Nc1ccc(F)cc1)c1cccc2c1C(=O)N(Cc1ccccn1)C2	?	12%	11*	?	nt	9%
CCCOc1ccccc1NC(=O)CC1Nc2ccccc2NC1=O (centres undefined)	2%	16%	>57	5%	14*	2%
COC(=O)C1=C(C)OC(N)=C(C#N)C1c1ccccc1 (centres undefined)	23%	8%	>57	3%	>77	6%

Screens: PubChem BioAssay, National Center for Advancing Translational Sciences (NCATS)
